The list is not random: actives were taken first. Their share in the collection is about 4.6%.
D1 antagonist = Antagonist of Human D 1 Dopamine Receptor: qHTS. D(1A) dopamine receptor (Homo sapiens), P21728. HEK293 TREx D1 cells, calcium flux, dopamine EC80; hits give low values. activity change, negative = inhibition, % at 10 µM. 360,000 compounds, 3.2% hits; in the data active = activity change below about -30%
Target sequence (P21728 whole entry, looked up): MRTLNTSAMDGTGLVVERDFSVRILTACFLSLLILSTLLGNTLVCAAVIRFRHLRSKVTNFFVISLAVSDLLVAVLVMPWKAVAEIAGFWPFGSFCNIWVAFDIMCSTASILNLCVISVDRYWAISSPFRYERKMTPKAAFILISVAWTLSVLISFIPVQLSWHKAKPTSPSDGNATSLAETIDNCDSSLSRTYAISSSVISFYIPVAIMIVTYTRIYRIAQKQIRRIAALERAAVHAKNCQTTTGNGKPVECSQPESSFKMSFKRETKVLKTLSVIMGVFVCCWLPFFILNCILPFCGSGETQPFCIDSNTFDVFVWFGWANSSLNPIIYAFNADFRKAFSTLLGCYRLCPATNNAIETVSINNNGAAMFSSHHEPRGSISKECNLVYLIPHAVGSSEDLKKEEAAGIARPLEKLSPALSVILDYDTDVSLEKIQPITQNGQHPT
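Calcium flux readout: force-coupled, inducible Hek293 Trex D1 line, cells induced overnight at 30 C with tetracycline, dye-loaded 30–90 min at RT. Antagonism scored against EC80 dopamine challenge given 180 s after compound.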
D1 agonist = Allosteric Agonists of the Human D1 Dopamine Receptor: qHTS | AID 504660, 2011 | HEK293 T-REx D1 cells, calcium flux, agonist mode | 360,000 compounds, 1% hits | activation, % at 2 µM | D(1A) dopamine receptor (Homo sapiens), P21728; in the data active = activation above about 30%
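Agonism was scored from calcium flux recorded over 180 s (1 read/s) after pintool compound addition, following a 10-cycle baseline. Cells were inducible force-coupled HEK293 TREx D1, plated overnight at 30 C and loaded with no-wash calcium dye.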
TRHR enhancer-1 = qHTS for Small Molecule Agonists and Allosteric Enhancers of Human TRH Receptor: Primary Screen for Enhancers | TRHR cells, fluo-8 calcium fluorescence, EC20 TRH enhancement | enhancement, % at 2 µM | 360,000 compounds, 0.66% hits | AID 493056, 2011 | Thyrotropin-releasing hormone receptor (Homo sapiens), P34981; in the data active = enhancement above about 30%
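TRHR-expressing cells loaded with fluo-8 calcium dye were read kinetically (ex 480/em 530) during compound addition, then stimulated with an EC20 of TRH (10 nM final). Enhancement of the Gq-mediated intracellular calcium response was scored.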
D1 potentiator = Potentiators of Human D1 Dopamine Receptor: qHTS; D(1A) dopamine receptor (Homo sapiens), P21728; HEK293 TREx D1 cells, calcium flux, dopamine EC20 potentiation; potentiation, % at 10 µM; 360,000 compounds, 0.036% hits; AID 504651, 2011; in the data active = potentiation above about 30%
TRHR agonist-1 = qHTS for Small Molecule Agonists and Allosteric Enhancers of Human TRH Receptor: Primary Screen for Agonists; Thyrotropin-releasing hormone receptor (Homo sapiens), P34981; AID 493084, 2011; activation, % at 2 µM; 360,000 compounds, 0.18% hits; TRHR cells, calcium flux fluo-8, FDSS agonist mode; in the data active = activation above about 30%
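Steps: seed TRHR cells overnight; add fluo-8 no-wash Ca dye, RT 30 min–1.5 h; record 10 s baseline; pin-transfer compounds; monitor fluorescence 1 cycle/s for the agonist window. Calcium increases flag candidate agonists.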
TRHR enhancer-2 = qHTS for Small Molecule Agonists and Allosteric Enhancers of Human TRH Receptor: Confirmation Screen for Enhancers; shares compounds with TRHR enhancer-1; 970 tested, under 10 active; activity change, negative = inhibition, % at 46.1 µM; AID 493076, 2011; TRH receptor cell assay, enhancer confirmation qHTS;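 note: compound effect scored on response to added TRH at EC20 of 10 nM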
TRHR agonist-2 = qHTS for Small Molecule Agonists and Allosteric Enhancers of Human TRH Receptor: Confirmation Screen for Agonists | TRHR-expressing cells, agonist activation read-out | 970 compounds, 8% hits | AID 493078, 2011 | shares compounds with TRHR enhancer-1 | Potency, µM (highest dose often 46.1 µM), actives largely listed as activators; note: nearly all actives have a fitted effect of over 75% in size
Numbers stand for hits. Unless noted, calls come from the whole dose curve; as a rule, active = well fitted curve in the direction sought with a large enough effect; inconclusive = small, poorly fitted or top-dose-only effect, or another doubt; inactive = no such curve, though single readings can be large; an effect the other way counts as inactive or inconclusive.

`O=C(CN(Cc1ccccc1Cl)C(=O)c1csnn1)NCc1ccc2c(c1)OCO2` gave D1 antagonist inactive, D1 agonist inactive, TRHR enhancer-1 51, D1 potentiator inactive, TRHR agonist-1 inactive, TRHR enhancer-2 inactive and TRHR agonist-2 inactive.
`CCN1CCN(Cc2c(O)ccc3c2O/C(=C\c2ccc(C)cc2)C3=O)CC1` gave D1 antagonist inactive, D1 agonist inactive, TRHR enhancer-1 inactive, D1 potentiator inactive, TRHR agonist-1 inactive, TRHR enhancer-2 inactive and TRHR agonist-2 inconclusive.
For CCCn1c(SCC(=O)N2CCCCC2)nnc1-c1ccco1 the results were D1 antagonist inactive, D1 agonist inactive, TRHR enhancer-1 49, D1 potentiator inactive, TRHR agonist-1 inactive, TRHR enhancer-2 inactive and TRHR agonist-2 inactive.
Screening COc1ccc(CC(=O)Nc2ccc(S(=O)(=O)Nc3ncccn3)cc2)cc1 returned D1 antagonist inactive, D1 agonist inactive, TRHR enhancer-1 inactive, D1 potentiator inactive and TRHR agonist-1 inactive.
`COc1cccc(CN(C)C(=O)c2ccc(S(=O)(=O)Nc3ccccc3F)cc2)c1OC` gave D1 antagonist inactive, D1 agonist inactive, TRHR enhancer-1 47.6, D1 potentiator inactive, TRHR agonist-1 inactive, TRHR enhancer-2 inactive and TRHR agonist-2 inactive.
`Cc1cccn2c(=O)c(C=Nc3ccccc3)c(NCCO)nc12` gave D1 antagonist inactive, D1 agonist inactive, TRHR enhancer-1 44, D1 potentiator inactive, TRHR agonist-1 inactive, TRHR enhancer-2 inactive and TRHR agonist-2 inactive.
Screening COc1cccc(CNCc2cc(OC)cc(OC)c2)c1 returned D1 antagonist inactive, D1 agonist inactive, TRHR enhancer-1 inactive, D1 potentiator inactive and TRHR agonist-1 inactive.
Screening COc1cc(C(=O)N/N=C/c2ccc(OC(=O)c3ccccc3Cl)cc2)ccc1O returned D1 antagonist inactive, D1 agonist inactive, TRHR enhancer-1 53, D1 potentiator inactive, TRHR agonist-1 inactive, TRHR enhancer-2 inactive and TRHR agonist-2 inactive.
Screening COc1ccc(/C=N/NC(=O)CNC(=O)/C=C/c2ccco2)cc1OC returned D1 antagonist inactive, D1 agonist inactive, TRHR enhancer-1 inactive, D1 potentiator inactive and TRHR agonist-1 inactive.
Screening CCOC(=O)N1CCN(C(c2ccc(C(C)C)cc2)c2sc3nc(C)nn3c2O)CC1 (stereo unspecified) returned D1 antagonist inactive, D1 agonist inactive, TRHR enhancer-1 inactive, D1 potentiator inactive and TRHR agonist-1 inactive.
For CCc1ccc(CNC(=O)c2cc3c(=O)n(Cc4cccs4)ccc3nc2C)cc1 the results were D1 antagonist inactive, D1 agonist inactive, TRHR enhancer-1 inactive, D1 potentiator inactive and TRHR agonist-1 inactive.
`O=C(N/N=C/c1ccc(OCc2cnc(Cl)s2)cc1)c1ccncc1` gave D1 antagonist -33, D1 agonist inactive, TRHR enhancer-1 50, D1 potentiator inactive, TRHR agonist-1 inactive, TRHR enhancer-2 inactive and TRHR agonist-2 inactive.
Screening S=C(Nc1ccccc1)NC1CCN(Cc2ccccc2)CC1 returned D1 antagonist inactive, D1 agonist inactive, TRHR enhancer-1 inactive, D1 potentiator inactive and TRHR agonist-1 inactive.
For CCOc1ccc(S(=O)(=O)N2CCN(c3ccc(OC)cc3)CC2)c2cccnc12 the results were D1 antagonist inactive, D1 agonist inactive, TRHR enhancer-1 43.7, D1 potentiator inactive, TRHR agonist-1 inactive, TRHR enhancer-2 inactive and TRHR agonist-2 inactive.
Screening O=S(=O)(Nc1ncnc2c1oc1ccccc12)c1ccc(Cl)s1 returned D1 antagonist inactive, D1 agonist inactive, TRHR enhancer-1 50.7, D1 potentiator inactive, TRHR agonist-1 inactive, TRHR enhancer-2 inactive and TRHR agonist-2 inactive.
